Compound activity deposited in PubChem by National Center for Advancing Translational Sciences (NCATS).
PNC inhibitor: blocks assembly of the perinucleolar compartment; PC3M PTB-GFP, PNC prevalence imaging, 16 h; active compounds read low; activity change (PNC), negative = inhibition, % at 10 µM; actives 3.1% (n = 140,000);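 active = readout at or below -70, meaning at least 70% loss of cells showing the perinucleolar compartment, a nuclear body marking cancer cells; inconclusive = readout between -30 and a set limit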
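PC3M cells stably expressing PTB-GFP, 750–1000 cells/well, treated 16 h at 37 °C with compound (23 nl of library stock), in duplicate. After paraformaldehyde fixation and Hoechst stain, imaged at 20x; PNC prevalence scored by image analysis.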
12-hLO inh: 12-hLO (ALOX12) enzyme inhibition. purified 12-hLO, xylenol orange hydroperoxide absorbance. Potency, µM (series often up to 57.1 µM), most hits filed as inhibitors. actives 0.12% (n = 150,000); also: nearly all actives have a fitted effect of over 55% in size
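Hydroperoxide formation by human 12-lipoxygenase from 40 uM arachidonic acid was followed colorimetrically via ferric-xylenol orange complex, using the 573/405 nm absorbance ratio. Enzyme concentration was 150 nM, with 30 min reaction at room temperature.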
IMPase cell inh: IMPase inhibition in cells. P97697. CHO-M1 cells, IP1 accumulation, HTRF TR-FRET ratio. inhibition (IP1 accumulation), % at 46.1 µM. 120,000 tested, under 10 active; active = well fitted curve in the direction sought with a large enough effect in the signal ratio, not every such curve was filed as active; inconclusive = small, poorly fitted or top-dose-only effect, or a change in a side signal; inactive = no such curve, though single readings can be large or run the other way; the % refers to the signal ratio;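 also: cells stimulated with carbachol in lithium chloride buffer; higher means more IMPase inhibition seen as more IP1 and lower FRET ratio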
Target sequence (P97697 whole entry, looked up): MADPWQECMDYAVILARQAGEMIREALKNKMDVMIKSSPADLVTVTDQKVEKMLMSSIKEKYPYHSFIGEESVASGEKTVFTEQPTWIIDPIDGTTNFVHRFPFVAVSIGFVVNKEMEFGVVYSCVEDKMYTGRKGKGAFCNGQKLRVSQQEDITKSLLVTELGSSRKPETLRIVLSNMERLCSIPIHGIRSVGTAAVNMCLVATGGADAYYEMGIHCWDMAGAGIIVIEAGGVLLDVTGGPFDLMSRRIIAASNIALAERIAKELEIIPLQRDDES
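Elevated IP1 in lysates lowers TR-FRET signal (665/620 ratio and 620 channel reported). Cells were CHO-M1, given carbachol (50 uM as added) plus 50mM LiCl, pH 7.4, 30 min, 37C; compounds titrated up to 46 uM; AC50 by Hill equation.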
IMPase Li inh: membrane-permeable IMPase blocker, potentiated with lithium. actives 0.35% (n = 210,000). Potency, µM (doses to about 59.4 µM), most hits filed as inhibitors. AID 1457. CHO-M1 cells, IP1 TR-FRET (IP-One), carbachol + lithium;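 also: IP1 builds up when IMPase is blocked and the TR-FRET signal falls; nearly all actives have a fitted effect of over 50% in size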
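Readout is a homogeneous TR-FRET IP1 immunoassay (Ex 320, Em 665 and 620), where raised cytosolic IP1 lowers signal. Cells were CHO-M1 treated 30 min at 37C with test compounds plus a little lithium; AC50 values came from Hill-equation fitting.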
ALDH1A1 block: ALDH1A1 (human) enzyme inhibition | P00352 | Purified ALDH1A1, NADH fluorescence, propionaldehyde substrate | Potency, µM (series often up to 75.3 µM), actives largely listed as inhibitors | actives 7.3% (n = 220,000) | AID 1030; active = well fitted inhibition curve with a large enough effect, not every such curve was filed as active; inconclusive = small, poorly fitted or top-dose-only effect, or another doubt; inactive = no such curve, though single readings can be large or run the other way
HPGD inh: inhibitors of human 15-hydroxyprostaglandin dehydrogenase (HPGD). P15428. purified HPGD, NADH fluorescence kinetic, PGE2 substrate. Potency, µM, actives largely listed as inhibitors. actives 4.3% (n = 150,000). AID 894; active = well fitted inhibition curve with a large enough effect, not every such curve was filed as active; inconclusive = small, poorly fitted or top-dose-only effect, or another doubt; inactive = no such curve, though single readings can be large or run the other way
Target sequence (P15428 whole entry, looked up): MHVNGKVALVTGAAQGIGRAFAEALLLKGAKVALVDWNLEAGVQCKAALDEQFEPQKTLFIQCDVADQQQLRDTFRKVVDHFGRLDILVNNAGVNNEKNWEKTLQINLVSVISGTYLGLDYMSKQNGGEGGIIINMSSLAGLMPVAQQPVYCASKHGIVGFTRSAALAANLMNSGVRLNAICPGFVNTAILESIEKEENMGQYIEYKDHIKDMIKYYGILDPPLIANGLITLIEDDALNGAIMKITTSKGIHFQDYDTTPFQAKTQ
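NADH formation kinetics: reaction with 30 uM PGE2 and 1 mM NAD+ (final), 20 nM enzyme, Tris-HCl pH 8 with Tween 20, after 15 min compound preincubation at room temperature. Fluorescence change, last versus first of five reads.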
A number is an active result; – = inactive; ? = inconclusive; · = no result shown; [ ] = another dose, or the depositor's remark. The list is not random: actives were taken first. Their share in the collection is about 11%. Unless noted, calls follow the shape of the dose curve; as a rule, active = well fitted curve in the direction sought with a large enough effect; inconclusive = small, poorly fitted or top-dose-only effect, or another doubt; inactive = no such curve, though single readings can be large; an effect the other way counts as inactive or inconclusive.

SMILES	PNC inhibitor	12-hLO inh	IMPase cell inh	IMPase Li inh	ALDH1A1 block	HPGD inh
Cc1cc2n(n1)SC(Nc1ccccc1)N2 (stereo unspecified)	–	–	–	–	25.1µM	–
N#CCC1c2ccccc2CCN1C(=O)Nc1ccc(Cl)cc1 (stereo unspecified)	-81	–	–[1.84 µM]	–	–	–
CCc1nnc(NS(=O)(=O)c2ccc(N=Cc3c(C)[nH]n(-c4ccc(C)c(C)c4)c3=O)cc2)s1	?	–	–	–	11.2µM	15.8µM
Cc1ncc(CO)c(CN)c1O	·	–[11.4 µM]	·	–	–[13.5 µM]	–
O=C(CSc1nnc(-c2ccccc2)c(-c2ccccc2)n1)NCc1ccco1	–	–	·	–	–	–
CC1CC1C(=O)OCC(=O)NC(=O)NCc1ccco1 (stereo unspecified)	-87.5	–	–	–	–	–
Cc1ccc(CSCCNS(=O)(=O)c2ccc(C)cc2)cc1	–	–	·	–	10µM	–
CC(C)OC(=O)C[C@H](NC(=O)OC(C)(C)C)c1ccccc1	·	·	·	·	–[13.5 µM]	·
COc1ccc(/C=N/NC(=O)c2cccc(NC(=O)c3ccccc3Cl)c2)cc1OC	·	·	·	–	3.98µM	·
O=C(/C=C/c1ccc(Cl)c(Cl)c1)NC1=NCCS1	·	·	·	–	–	·
CCC/C=C(\CCC)C(NC(=O)c1ccc(C(F)(F)F)cc1)c1ccc(C(F)(F)F)cc1 (stereo unspecified)	·	–	·	–	–	–
Cc1nn(-c2ccccc2)c2c1C1(C(=O)N(C(C)C)c3ccccc31)C(C#N)=C(N)O2 (stereo unspecified)	–	–	–	–	1.1µM	–
CCC1=Nc2cc(C(=O)NCc3ccco3)ccc2Sc2ccccc21	–	–	·	–	?	–
Cc1ccc(OCC(=O)Nc2ccc3nn(-c4ccc(Cl)cc4)nc3c2)cc1	·	·	–	·	·	·
O=c1c2ccccc2nc2n1CC/C2=C/N1CCN(c2cccc(C(F)(F)F)c2)CC1	–	–	–	·	4µM	·
COc1ccc(C2C(C(=O)Nc3cccnc3)=C(C)Nc3nc(-c4cccs4)nn32)cc1OC (stereo unspecified)	-108	–	–	–	–	–
COc1ccc2cc(/C=N/NC(=O)c3ccc(CN(c4ccc(C)c(C)c4)S(C)(=O)=O)cc3)c(Cl)nc2c1	–	–	–	–	?	?
C[C@@H]1O[C@H]2C3=C(C(=O)[C@H]4O[C@@H]4[C@H]3O)[C@@H]1[C@@H]1[C@@H](C)OC=C3[C@H](O)[C@H]4O[C@@H]4/C(=N\OCc4ccccc4)[C@]312	·	·	·	·	–[13.5 µM]	·
CCOc1ccc(S(=O)(=O)N(CC(=O)Nc2ccc3c(c2)OCO3)c2ccccc2)cc1	·	·	–	·	·	·
CCN1C(=O)/C(=C/c2c(C)nn(C)c2C)SC1=S	?	–	–	–	1.41µM	–
CCc1cccc(CC)c1NC(=S)NCCc1ccc(O)c(O)c1	·	·	·	–	22µM	·
CN1CCC2(CCN3CCc4c(oc5ccccc45)C3C2)N(C)C1=O (stereo unspecified)	·	·	·	–	–	–
O=C(NCc1ccco1)/C(=C\c1cccs1)NC(=O)c1ccco1	·	·	·	–	–	·
O=C(/C=C/c1ccccc1)NCCSCc1ccccc1	?	–	·	–	1µM	3.2µM
O=C(O)Cc1ccc(C(=O)c2ccccc2)s1	–	–	–	–	–	?
SMILES	PNC inhibitor	12-hLO inh	IMPase cell inh	IMPase Li inh	ALDH1A1 block	HPGD inh
COc1ccc(N2C(=O)CCC(C(=O)N(C)CCc3ccccn3)C2c2ccc(OC)c(OC)c2)cc1 (stereo unspecified)	·	·	·	–	–	·
Cc1ccc(-n2cc(-c3ccccc3)c3c(N4CCOCC4)ncnc32)cc1	·	·	·	–	?	·
CC1=CC(=O)C(C(C)C)=CC1=NC(=O)c1ccc(C)cc1	·	·	·	–	18µM	·
O=C1C(=O)N(CCOCCO)C(c2ccccn2)/C1=C(\O)c1ccccc1 (stereo unspecified)	–	–	–	·	?	·
CC(C)c1onc(C(=O)N2CCN(Cc3ccccc3)CC2)c1[N+](=O)[O-]	–	–	·	–	2.5µM	–
O=C(Nc1ccc(O)c2c(=O)cc(-c3ccccc3Cl)oc12)c1ccc(Br)cc1	·	–[0.00818 µM]	·	–	–	1.1µM
CC(=O)N1C2(C=CC1(C)C(=O)NCCN1CCOCC1)CCCCC2 (stereo unspecified)	·	–	·	–	–	–
CC(C)c1ccc(N2C(=O)CC(Sc3ncn[nH]3)C2=O)cc1 (stereo unspecified)	–	–	–	–	0.13µM	16µM
COc1ccccc1N1CCN(Cc2nc(-c3ccc(F)cc3)oc2C)CC1	·	·	·	–	0.4µM	·
COc1ccc(N2CCN(C(=O)c3ccc(C)cc3)CC2)c([N+](=O)[O-])c1	–	–	·	–	11µM	–
COc1ccccc1N1CCN(C(=O)c2cc3c(s2)CCC3)CC1	–	–	–	–	20µM	–
